# Laboratory results: PubChem BioAssay AID1159580 (chemical genetic matrix, 2015)
# About 2,000 (36%) of roughly 5,500 compounds were called active. Not shown: some 18% with an inconclusive outcome. Some of the results follow. Values without a mark were called inactive. Rule as the data show it: active = normalized growth mostly below about 0.91 (no sharp cut-off); inconclusive = no clear call, values can overlap the other calls; inactive = mostly above about 0.92.
# Experiment: chemical genetic growth profiling, strain panel (AID 1159580);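 also: tested at 20 µM; growth read once vehicle control cultures reached saturation at 30 °C; 1 = growth at the plate median or of vehicle wells; lower values mean less growth of the strain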
# Conditions: S. cerevisiae deletion strains, growth OD
# [1] = locus YJL187C, strain SWE1, stronger effect = lower value
# [2] = locus YHR030C, strain SLT2, stronger effect = lower value
structure (smiles),measurement,setting,value
COc1cccc(/C=C/C(=O)O)c1C(C)C,normalized growth,"locus YAL021C, strain ccr4, stronger effect = lower value",0.952
same,normalized growth,"locus YAL026C, strain drs2, stronger effect = lower value",0.983
same,normalized growth,"locus YAL030W, strain snc1, stronger effect = lower value",0.978
same,normalized growth,"locus YBL061C, strain skt5, stronger effect = lower value",0.973
same,normalized growth,"locus YBR009C, strain hhf1, stronger effect = lower value",1.01
same,normalized growth,"locus YBR023C, strain chs3, stronger effect = lower value",0.973
same,normalized growth,"locus YBR171W, strain sec66, stronger effect = lower value",0.969
same,normalized growth,"locus YBR231C, strain swc5, stronger effect = lower value",0.976
same,normalized growth,"locus YBR279W, strain paf1, stronger effect = lower value",0.995
same,normalized growth,"locus YCL011C, strain gbp2, stronger effect = lower value",0.999
same,normalized growth,"locus YCL016C, strain dcc1, stronger effect = lower value",0.982
same,normalized growth,"locus YCL069W, strain vba3, stronger effect = lower value",0.982
same,normalized growth,"locus YCR088W, strain abp1, stronger effect = lower value",0.977
same,normalized growth,"locus YDL005C, strain med2, stronger effect = lower value",0.96
same,normalized growth,"locus YDL040C, strain nat1, stronger effect = lower value",0.988
same,normalized growth,"locus YDR001C, strain nth1, stronger effect = lower value",0.983
same,normalized growth,"locus YDR069C, strain doa4, stronger effect = lower value",0.97
same,normalized growth,"locus YDR137W, strain rgp1, stronger effect = lower value",0.992
same,normalized growth,"locus YDR159W, strain sac3, stronger effect = lower value",0.917
same,normalized growth,"locus YDR195W, strain ref2",0.96
same,normalized growth,"locus YDR297W, strain sur2, stronger effect = lower value",0.973
same,normalized growth,"locus YDR334W, strain swr1, stronger effect = lower value",0.983
same,normalized growth,"locus YDR335W, strain msn5, stronger effect = lower value",0.994
same,normalized growth,"locus YDR392W, strain spt3, stronger effect = lower value",0.961
same,normalized growth,"locus YEL003W, strain gim4, stronger effect = lower value",0.994
same,normalized growth,"locus YEL037C, strain rad23, stronger effect = lower value",0.985
same,normalized growth,"locus YEL061C, strain CIN8 (second series), stronger effect = lower value",1
same,normalized growth,"locus YER015W, strain faa2, stronger effect = lower value",0.977
same,normalized growth,"locus YER016W, strain bim1, stronger effect = lower value",0.981
same,normalized growth,"locus YER111C, strain swi4, stronger effect = lower value",0.976
same,normalized growth,"locus YER155C, strain BEM2 (second series), stronger effect = lower value",0.967
same,normalized growth,"locus YFR010W, strain ubp6, stronger effect = lower value",0.99
same,normalized growth,"locus YGL167C, strain pmr1, stronger effect = lower value",0.978
same,normalized growth,"locus YGL173C, strain kem1, stronger effect = lower value",0.991
same,normalized growth,"locus YGL227W, strain vid30, stronger effect = lower value",0.985
same,normalized growth,"locus YGL240W, strain doc1, stronger effect = lower value",0.984
same,normalized growth,"locus YGL253W, strain hxk2, stronger effect = lower value",0.98
same,normalized growth,"locus YHR013C, strain ard1, stronger effect = lower value",0.957
same,normalized growth,"locus YHR027C, strain rpn1, stronger effect = lower value",0.995
same,normalized growth,"locus YHR142W, strain chs7, stronger effect = lower value",0.996
same,normalized growth,"locus YJL092W, strain hpr5, stronger effect = lower value",0.983
same,normalized growth,"locus YJL095W, strain BCK1 (second series), stronger effect = lower value",0.974
same,normalized growth,"locus YJL115W, strain asf1, stronger effect = lower value",0.972
same,normalized growth,"locus YJL129C, strain trk1, stronger effect = lower value",0.973
same,normalized growth,"locus YJL154C, strain vps35, stronger effect = lower value",0.983
same,normalized growth,"locus YJL164C, strain tpk1, stronger effect = lower value",0.985
same,normalized growth,"locus YJL166W, strain qcr8, stronger effect = lower value",0.982
same,normalized growth,[1],0.998
same,normalized growth,"locus YKL160W, strain elf1, stronger effect = lower value",0.987
same,normalized growth,"locus YKR026C, strain gcn3, stronger effect = lower value",0.982
same,normalized growth,"locus YKR091W, strain srl3, stronger effect = lower value",0.999
same,normalized growth,"locus YLL001W, strain dnm1, stronger effect = lower value",0.988
same,normalized growth,"locus YLL026W, stronger effect = lower value",0.972
same,normalized growth,"locus YLL041C, strain sdh2, stronger effect = lower value",0.971
same,normalized growth,"locus YLR027C, strain aat2, stronger effect = lower value",0.989
same,normalized growth,"locus YLR221C, strain rsa3, stronger effect = lower value",0.999
same,normalized growth,"locus YLR258W, strain gsy2, stronger effect = lower value",0.986
same,normalized growth,"locus YLR262C, strain YPT6 (second series), stronger effect = lower value",1.03
same,normalized growth,"locus YLR320W, strain mms22, stronger effect = lower value",0.975
same,normalized growth,"locus YLR342W, strain FKS1, stronger effect = lower value",0.982
same,normalized growth,"locus YLR357W, strain rsc2, stronger effect = lower value",0.945
same,normalized growth,"locus YLR370C, strain arc18, stronger effect = lower value",0.993
same,normalized growth,"locus YLR384C, strain iki3, stronger effect = lower value",0.989
same,normalized growth,"locus YML120C, strain ndi1, stronger effect = lower value",0.979
same,normalized growth,"locus YMR058W, strain fet3, stronger effect = lower value",0.976
same,normalized growth,"locus YMR125W, strain sto1, stronger effect = lower value",0.988
same,normalized growth,"locus YMR129W, stronger effect = lower value",0.99
same,normalized growth,"locus YMR205C, strain PFK2, stronger effect = lower value",0.937
same,normalized growth,"locus YMR231W, strain pep5, stronger effect = lower value",0.977
same,normalized growth,"locus YNL071W, strain lat1, stronger effect = lower value",0.982
same,normalized growth,"locus YNL209W, strain ssb2, stronger effect = lower value",1.01
same,normalized growth,"locus YNL248C, strain rpa49, stronger effect = lower value",0.988
same,normalized growth,"locus YNL322C, strain KRE1 (second series), stronger effect = lower value",0.951
same,normalized growth,"locus YNR049C, strain mso1, stronger effect = lower value",0.967
same,normalized growth,"locus YOR001W, strain rrp6, stronger effect = lower value",0.998
same,normalized growth,"locus YOR070C, strain gyp1, stronger effect = lower value",0.999
same,normalized growth,"locus YOR080W, strain dia2, stronger effect = lower value",0.994
same,normalized growth,"locus YOR083W, strain WHI5, stronger effect = lower value",0.981
same,normalized growth,"locus YOR106W, strain vam3, stronger effect = lower value",1.01
same,normalized growth,"locus YOR265W, strain rbl2, stronger effect = lower value",0.973
same,normalized growth,"locus YOR270C, strain vph1, stronger effect = lower value",1.02
same,normalized growth,"locus YOR290C, strain snf2, stronger effect = lower value",0.98
same,normalized growth,"locus YPL051W, strain arl3, stronger effect = lower value",0.996
same,normalized growth,"locus YPL078C, strain atp4, stronger effect = lower value",1.01
same,normalized growth,"locus YPL106C, strain sse1, stronger effect = lower value",0.929
same,normalized growth,"locus YPL240C, strain hsp82, stronger effect = lower value",0.976
O=C(O)/C=C/c1ccccc1,normalized growth,[2],0.834 (active)
same,normalized growth,"locus YHR079C, strain IRE1, stronger effect = lower value",0.838 (active)
same,normalized growth,"locus YJL095W, strain BCK1, stronger effect = lower value",0.862 (active)
same,normalized growth,"locus YJR066W, strain TOR1, stronger effect = lower value",0.801 (active)
same,normalized growth,"locus YLR113W, strain HOG1, stronger effect = lower value",0.722 (active)
same,normalized growth,"locus YNL183C, strain NPR1, stronger effect = lower value",0.786 (active)
same,normalized growth,"locus YOR231W, strain MKK1, stronger effect = lower value",0.823 (active)
same,normalized growth,"locus YPL256C, strain CLN2, stronger effect = lower value",0.742 (active)
O=C(N/N=C\C=C\c1ccccc1)c1ccccc1-n1cccc1,normalized growth,"locus YAL013W, strain DEP1, stronger effect = lower value",0.96
same,normalized growth,"locus YBR229C, strain ROT2, stronger effect = lower value",0.979
same,normalized growth,"locus YDL101C, strain DUN1, stronger effect = lower value",0.993
same,normalized growth,"locus YDR150W, strain NUM1, stronger effect = lower value",0.996
same,normalized growth,"locus YEL061C, strain CIN8, stronger effect = lower value",1
same,normalized growth,"locus YGR078C, strain PAC10, stronger effect = lower value",0.988
same,normalized growth,[2],0.925
same,normalized growth,"locus YHR087W, strain rtc3, stronger effect = lower value",0.93
same,normalized growth,[1],0.976
same,normalized growth,"locus YJR043C, strain POL32, stronger effect = lower value",1.01
same,normalized growth,"locus YJR075W, strain HOC1, stronger effect = lower value",0.997
same,normalized growth,"locus YLR039C, strain RIC1, stronger effect = lower value",0.87
same,normalized growth,"locus YLR058C, strain SHM2 (second series), stronger effect = lower value",0.97
same,normalized growth,"locus YLR085C, strain ARP6, stronger effect = lower value",0.836
same,normalized growth,"locus YLR262C, strain YPT6, stronger effect = lower value",0.833
same,normalized growth,"locus YML094W, strain GIM5, stronger effect = lower value",0.939
same,normalized growth,"locus YMR219W, strain ESC1, stronger effect = lower value",0.99
same,normalized growth,"locus YMR263W, strain SAP30, stronger effect = lower value",0.973
same,normalized growth,"locus YMR307W, strain GAS1, stronger effect = lower value",0.713
same,normalized growth,"locus YNL128W, strain TEP1, stronger effect = lower value",0.987
same,normalized growth,"locus YNL153C, strain GIM3, stronger effect = lower value",1
same,normalized growth,"locus YNL298W, strain CLA4 (second series), stronger effect = lower value",0.928
same,normalized growth,"locus YNL322C, strain KRE1, stronger effect = lower value",0.996
same,normalized growth,"locus YNR030W, strain Alg12, stronger effect = lower value",0.906
same,normalized growth,"locus YPL055C, strain LGE1, stronger effect = lower value",0.899
same,normalized growth,"locus YPL241C, strain CIN2, stronger effect = lower value",0.948
same,normalized growth,"locus YPR135W, strain CTF4, stronger effect = lower value",0.795
